Results from the supplement of paper PMC8975748.
Counter-ions that a name gives are not always drawn.

test system: Saccharomyces cerevisiae BY4741 SeMeCo community; assay: z-score of subpopulation abundance vs DMSO median, subpopulation auxotrophic for HLU; higher = larger share of this subpopulation than in DMSO controls; details: 10 µM; 24 h; SM minimal medium; subpopulation (auxotrophy): HLU
Method: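 Fluorescent four-plasmid SeMeCo (self-establishing metabolically cooperating S. cerevisiae BY4741 community; plasmids pH-mRuby2, pL-mWasabi, pU-eCFP, pM-TagRFP657) was grown 24 h in minimal SM medium with each Selleck FDA-approved drug at 10 µM in 384-well plates. Cells were fixed and imaged by high-content confocal microscopy. For each auxotrophic subpopulation (and the prototroph), a z-score gives the deviation from the DMSO vehicle-control population median.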

| SMILES | z-score of subpopulation abundance |
| --- | --- |
| COc1ccc2c(c1)[C@]13CCCC[C@@H]1[C@H](C2)N(C)CC3 [Dextromethorphan hydrobromide hydrate] | -0.08 |
| COc1ccc2c3c([nH]c2c1)C(C)=NCC3 [Harmaline] | -4.09 |
| CN1c2ccccc2C(NCCCCCCC(=O)O)c2ccc(Cl)cc2S1(=O)=O (stereo not given) [Tianeptine sodium] | -0.23 |
| CCOC(=O)Nc1ccc(NCc2ccc(F)cc2)cc1N [Retigabine] | 0.77 |
| Oc1cccc2cccnc12 [8-Hydroxyquinoline] | -0.85 |
| CC[C@@H](C(N)=O)N1CCCC1=O [Levetiracetam] | -0.28 |
| CCCCCCCCCCCCCCCC[n+]1ccccc1 [Cetylpyridinium Chloride] | 9.76 |
| C[C@@H]1CC[C@H]2[C@@H](C)C(=O)O[C@@H]3O[C@@]4(C)CC[C@@H]1[C@]32OO4 [Artemisinin] | -0.05 |
| C[N+](C)(C)CCCCCCCCCC[N+](C)(C)C [Decamethonium Bromide] | 0 |
| CC(NC(C)(C)C)C(=O)c1cccc(Cl)c1 (stereo not given) [Amfebutamone (Bupropion) HCl] | -0.82 |
| O=C(O[C@H]1C[C@H]2CC[C@@H](C1)[N+]21CCCC1)C(O)(c1ccccc1)c1ccccc1 [Trospium chloride] | -0.58 |
| CN(C)C(=O)Oc1ccc[n+](C)c1 [Pyridostigmine Bromide] | -0.68 |
| O=[N+]([O-])C(Br)(CO)CO [Bronopol] | 0.49 |
| CC(C)(O)C(Cl)(Cl)Cl [Chlorobutanol] | 0.97 |
| CN1[C@@H]2C[C@@H](OC(=O)[C@H](CO)c3ccccc3)C[C@H]1[C@@H]1O[C@@H]12 [Scopolamine HBr trihydrate] | -0.91 |
| CC(C)=CCOc1c2occc2cc2ccc(=O)oc12 [Imperatorin] | 0.14 |
| C[C@@H]1O[C@@H](O[C@H]2C[C@@H](O)[C@]3(CO)[C@H]4[C@H](O)C[C@]5(C)[C@@H](C6=CC(=O)OC6)CC[C@]5(O)[C@@H]4CC[C@]3(O)C2)[C@H](O)[C@H](O)[C@H]1O [Ouabain] | -1.06 |
| COc1ccc(C(CN(C)C)C2(O)CCCCC2)cc1 (stereo not given) [Venlafaxine HCl] | -0.14 |
| CNC1CC(N)C(O)C(OC2OC(CO)C(O)C3OC4(OC(C(N)CO)C(O)C(O)C4O)OC23)C1O (stereo not given) [Hygromycin B] | -0.44 |
| C=CN1CCCC1=O.II [Povidone iodine] | 2.59 |

| SMILES | z-score of subpopulation abundance |
| --- | --- |
| C=C[C@H]1CN2CC[C@H]1C[C@H]2[C@H](O)c1ccnc2ccccc12 [Cinchonidine] | -0.48 |
| CCCN1C[C@H](CSC)C[C@@H]2c3cccc4[nH]cc(c34)C[C@H]21 [Pergolide Mesylate] | -0.75 |
| O=c1[nH]c2ccccc2n1CCCN1CCC(n2c(=O)[nH]c3cc(Cl)ccc32)CC1 [Domperidone] | 1.05 |
| C=C(C)[C@H]1Cc2c(ccc3c2O[C@@H]2COc4cc(OC)c(OC)cc4[C@@H]2C3=O)O1 [Rotenone (Barbasco)] | 1.77 |
| O=C(O[C@H]1C[N+]2(CCCOc3ccccc3)CCC1CC2)C(O)(c1cccs1)c1cccs1 [Aclidinium Bromide] | -0.54 |
| N#Cc1nn(-c2c(Cl)cc(C(F)(F)F)cc2Cl)c(N)c1[S+]([O-])C(F)(F)F (stereo not given) [Fipronil] | -1 |
| Cc1cc(O)ccc1Cl [Chlorocresol] | -0.87 |
| COc1cc2c(cc1OC)C1CC(=O)C(CC(C)C)CN1CC2 (stereo not given) [Tetrabenazine (Xenazine)] | -0.31 |
| CN1[C@@H]2C[C@@H](OC(=O)[C@H](CO)c3ccccc3)C[C@H]1[C@@H]1O[C@@H]12 [Scopolamine HBr] | -1.08 |
| CC(C)N(CCC(C(N)=O)(c1ccccc1)c1ccccn1)C(C)C (stereo not given) [Disopyramide] | 1.07 |
| C#C[C@]1(O)C=C[C@H]2[C@@H]3CCC4=CC(=O)CC[C@@H]4[C@H]3CC[C@@]21CC [Gestodene] | 0.11 |
| CC(=O)O[C@H]1C[C@@H]2CC[C@@H]3[C@H](CC[C@@]4(C)[C@H]3C[C@H]([N+]3(C)CCCCC3)[C@@H]4OC(C)=O)[C@@]2(C)C[C@@H]1[N+]1(C)CCCCC1 [Pancuronium dibromide] | -0.5 |
| Nc1nc(N)nc(NC2CC2)n1 [Cyromazine] | 0.88 |
| CN(C)[C@@H]1C(=O)C(C(N)=O)=C(O)[C@@]2(O)C(=O)C3=C(O)c4c(O)cccc4[C@@](C)(O)[C@H]3C[C@@H]12 [Tetracycline HCl] | 0.02 |
| NCC(O)c1ccc(O)cc1 (racemic) [(+,-)-Octopamine HCl] | -0.28 |
| CN[C@@H]1[C@@H](O)[C@@H](O[C@@H]2[C@@H](O)[C@H](O[C@H]3O[C@H](CN)CC[C@H]3N)[C@@H](N)C[C@H]2N)OC[C@]1(C)O.CN[C@@H]1[C@@H](O)[C@@H](O[C@@H]2[C@@H](O)[C@H](O[C@H]3O[C@H]([C@@H](C)N)CC[C@H]3N)[C@@H](N)C[C@H]2N)OC[C@]1(C)O.CN[C@@H]1[C@@H](O)[C@@H](O[C@@H]2[C@@H](O)[C@H](O[C@H]3O[C@H]([C@@H](C)NC)CC[C@H]3N)[C@@H](N)C[C@H]2N)OC[C@]1(C)O [Gentamicin Sulfate] | -0.42 |
| CN(C)[C@@H]1C(=O)C(C(N)=O)=C(O)[C@@]2(O)C(=O)C3=C(O)c4c(O)cccc4[C@@](C)(O)[C@H]3[C@H](O)[C@@H]12 [Oxytetracycline (Terramycin)] | 0.16 |
| O=c1cccc2n1C[C@@H]1CNC[C@H]2C1 [Cytisine] | -0.22 |
| CC[C@H]1[C@@H]2C[C@H]3[C@@H]4N(C)c5ccccc5[C@]45C[C@@H]([C@@H]2[C@H]5O)N3[C@@H]1O [Ajmaline] | -0.63 |
| COc1ccc2[nH]cc(CCN)c2c1 [5-Methoxytryptamine] | 0.69 |
